Screening data from PubChem.
Most compounds without a hit are left out; they make up all but 1.3% or so of the library.
CCHFV vOTU inh = blocks the CCHF virus ovarian tumor domain protease. CCHFV vOTU protease, Pep-AMC fluorescence. inhibition, % at 11.5 µM. 370,000 tested, 0.55% active. AID 651958; in the data active means inhibition above about 30%
SSB-PriA inh = blocks PriA binding to SSB C-terminal tail; AlphaScreen SSBct-PriA binding, biotinylated peptide; inhibition, % at 33 µM; 430,000 tested, 0.6% active; AID 1272365; in the data active means inhibition mostly above about 37%, no sharp cut-off; inactive means mostly below about 20%
DUSP3 inh = inhibitors of human VHR1 phosphatase (DUSP3) | P51452 | recombinant VHR phosphatase, pNPP absorbance | inhibition, % at 13.3 µM | 290,000 tested, 0.52% active; in the data active means inhibition above about 50%
BH1578 lux ind = quorum light induction in luxS cqsA deficient V. cholerae. V. cholerae BH1578 lux reporter, luminescence, 6 h. activation, % at 18.7 µM. 350,000 tested, 0.16% active. AID 588436; in the data active means activation mostly above about 9.7%, no sharp cut-off
3CLpro inhibitor = SARS-CoV 3CLpro protease inhibition; AID 1706; 290,000 tested, 0.14% active; inhibition, % at 6 µM; recombinant SARS-CoV 3CLpro, quenched FRET peptide cleavage; in the data active means inhibition above about 12%
TcdB inh = TcdB glycohydrolase inhibition | P18177 | TcdB glycohydrolase enzymatic assay, plate reader | inhibition, % at 9.99 µM | 350,000 tested, 0.24% active | AID 652162; in the data active means inhibition above about 10%
Of the large screens only hits and unclear results are named; the others gave an inactive call.

Cc1nc(-c2ccccc2Cl)sc1CNC(=O)Cn1cccn1	none (no result: CCHFV vOTU inh, DUSP3 inh, BH1578 lux ind, 3CLpro inhibitor, TcdB inh)
Cc1cc(C(=O)Nc2cnn(C3CCOC3)c2)c(C)o1 (stereo not drawn)	none (no result: CCHFV vOTU inh, DUSP3 inh, BH1578 lux ind, 3CLpro inhibitor, TcdB inh)
CS(=O)(=O)c1ccc(C(=O)Nc2sccc2C#N)cc1	none (no result: CCHFV vOTU inh, DUSP3 inh, BH1578 lux ind, 3CLpro inhibitor, TcdB inh)
COc1ccc(OC)c(Nc2nc(CC(=O)NCc3ccccc3OC)cs2)c1	SSB-PriA inh 17 (no result: CCHFV vOTU inh, DUSP3 inh, BH1578 lux ind, 3CLpro inhibitor, TcdB inh)
CSc1ncc(-c2ccc(C)cc2)n1-c1ccccc1C	SSB-PriA inh 58 (no result: CCHFV vOTU inh, DUSP3 inh, BH1578 lux ind, 3CLpro inhibitor, TcdB inh)
Nc1cc(N)nc(SCC(=O)Nc2ccc3c(c2)OCO3)n1	DUSP3 inh 53
COc1ccccc1NC(=O)Nc1nc(CC(=O)Nc2ccc(N(C)C)cc2)cs1	SSB-PriA inh 74 (no result: DUSP3 inh, 3CLpro inhibitor)
Nc1cnn(Cc2ccc(F)cc2)c1	none
C=CCc1ccc2c(c1)OCO2	none (no result: SSB-PriA inh, DUSP3 inh, BH1578 lux ind, 3CLpro inhibitor)
COc1ccc(NC(=O)c2csc(Nc3ccc(OC(F)F)cc3)n2)cc1OC	SSB-PriA inh active (no result: CCHFV vOTU inh, DUSP3 inh, BH1578 lux ind, 3CLpro inhibitor, TcdB inh)
Cn1cc(C(=O)N2CCN(c3ccccc3)CC2)c(=O)c2cc(S(=O)(=O)N3CCCC3)ccc21	none
O=C(NCc1ccc2c(c1)OCO2)C(=O)NC[C@@H](c1ccco1)N1CCc2ccccc2C1	none (no result: CCHFV vOTU inh, DUSP3 inh, BH1578 lux ind, 3CLpro inhibitor, TcdB inh)
COc1cc(=O)n(-c2ccccc2)nc1C(=O)Nc1ccccc1-c1csc(C)n1	none (no result: CCHFV vOTU inh, DUSP3 inh, BH1578 lux ind, 3CLpro inhibitor, TcdB inh)
CC(C)C(=O)NN(C(=O)c1ccccc1)c1ccccc1	none
COc1ccc2cc(C(=O)NCCCN3CCCC3=O)[nH]c2c1	SSB-PriA inh 40
CC(C)(C)C(=O)N1CCc2ccc(NC(=O)c3cccs3)cc21	none (no result: CCHFV vOTU inh, DUSP3 inh, BH1578 lux ind, 3CLpro inhibitor, TcdB inh)
O=C1c2cc(CO)cc(O)c2C(=O)c2c(O[C@@H]3OC(CO)[C@@H](O)[C@@H](O)[C@@H]3O)cccc21 (stereo partly drawn)	none (no result: DUSP3 inh, 3CLpro inhibitor)
CC(C(=O)O)N(C(=O)c1ccccc1)c1ccc(F)cc1 (stereo not drawn)	DUSP3 inh 53
CC(=O)Oc1ccc(/C=N/NC(=O)CCSc2ccccc2)cc1	TcdB inh 11 (no result: SSB-PriA inh)
COC(=O)[C@@H]1C[C@H]2CC[C@H](O)C[C@H]2N1Cc1ccc(C(C)(C)C)cc1	SSB-PriA inh 101 (no result: 3CLpro inhibitor)
CC1CCCCN1CCCNC(=O)c1nn(C)c2c1CS(=O)(=O)c1ccccc1-2 (stereo not drawn)	DUSP3 inh 59
NC(=NS(=O)(=O)c1cc(C(F)(F)F)cc(C(F)(F)F)c1)c1ccccc1	none (no result: CCHFV vOTU inh, DUSP3 inh, BH1578 lux ind, 3CLpro inhibitor, TcdB inh)
C=CCn1c(O)c(C=Nc2ccc(N(CC)CC)cc2)c(=O)[nH]c1=O	CCHFV vOTU inh 40 (no result: TcdB inh)
CNC(=S)N/N=C(\C)c1ccc(C(C)(C)C)cc1	DUSP3 inh 60 (no result: SSB-PriA inh, TcdB inh)
CCOC(=O)c1ccc(Oc2c(C)oc3c4c(ccc3c2=O)OCN(C2CCS(=O)(=O)C2)C4)cc1 (stereo not drawn)	SSB-PriA inh 38 (no result: CCHFV vOTU inh, DUSP3 inh, BH1578 lux ind, 3CLpro inhibitor, TcdB inh)
O=C(Nc1ccccc1C(F)(F)F)N1CCC(c2cccs2)CC1	none (no result: CCHFV vOTU inh, DUSP3 inh, BH1578 lux ind, 3CLpro inhibitor, TcdB inh)
O=C(Nc1nnc(C2CCC2)s1)c1ccccn1	SSB-PriA inh 102 (no result: CCHFV vOTU inh, DUSP3 inh, BH1578 lux ind, 3CLpro inhibitor, TcdB inh)
Cc1ccc(S(=O)(=O)N2[C@@H](c3ccc(C#N)cc3)C(C(=O)O)=C[C@H]2CC2CCCC2)cc1	none (no result: DUSP3 inh, 3CLpro inhibitor)
CCC(C)(C)NC(=O)c1sccc1Oc1ccc(F)cc1[N+](=O)[O-]	DUSP3 inh 51
COc1ccc(N(C(=O)c2cccnc2)S(=O)(=O)c2ccc(F)cc2)cc1	DUSP3 inh 53
CCOC(=O)c1cccc(NC(=O)CSc2nc(N)cc(N)n2)c1	DUSP3 inh 56 (no result: TcdB inh)
COc1cccc2c1OC(C)C(=O)N(c1ccc(F)cc1C)C2 (stereo not drawn)	none (no result: CCHFV vOTU inh, DUSP3 inh, BH1578 lux ind, 3CLpro inhibitor, TcdB inh)
CC(NC(=O)CN1CCN(c2ncccn2)CC1)c1ccc(F)cc1 (stereo not drawn)	none (no result: TcdB inh)
Cc1ccc(CNC(=O)c2cn(C)c3ccc(S(=O)(=O)N4CCOCC4)cc3c2=O)cc1	DUSP3 inh 52
CCn1c(=O)n(CC)c2cc(N3CCCC3)c(NC(=O)c3ccc(C)cc3)cc21	DUSP3 inh 56
N#Cc1c(N2CCCC(O)C2)nc(N)c2c(N)nc3c(c12)CC(=O)N3C12CC3CC(CC(C3)C1)C2 (stereo not drawn)	SSB-PriA inh 63 (no result: TcdB inh)
COc1ccc(OC)c(Nc2nc(CC(=O)NCc3ccccc3Cl)cs2)c1	none (no result: CCHFV vOTU inh, DUSP3 inh, BH1578 lux ind, 3CLpro inhibitor, TcdB inh)
CN(C)C(=O)CSc1nc(-c2ccccc2)c(-c2ccccc2)o1	DUSP3 inh 51
CCC(O)(CC)C(=O)NN(C(=O)CCl)c1ccccc1	none
CCOc1ccccc1C(=O)Nc1ccc2c(c1)NC(=O)C(C)(C)CO2	none (no result: CCHFV vOTU inh, DUSP3 inh, BH1578 lux ind, 3CLpro inhibitor, TcdB inh)
COC(=O)C1=C(c2ccc(OCc3ccccc3)cc2)C[C@@H]2CC[C@H]1N2C(=O)NCCCc1ccccc1	TcdB inh 12 (no result: DUSP3 inh, 3CLpro inhibitor)
CCCC(=O)N(Cc1cc(=O)[nH]c2ccccc12)c1ccc(OC)cc1	none
Cc1ccc(Cl)cc1N1CCN(C(=O)C2CCCN(S(=O)(=O)c3cnc[nH]3)C2)CC1 (stereo not drawn)	none
O=C(Nc1nnc(C2CCCO2)s1)c1ccccn1 (stereo not drawn)	SSB-PriA inh 110 (no result: CCHFV vOTU inh, DUSP3 inh, BH1578 lux ind, 3CLpro inhibitor, TcdB inh)
